Experimental data: PubChem BioAssay AID2704 (Broad Institute, 2010)
Active and inactive are the calls of the source.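 Rule for the calls: active = a dose-dependent loss of polyadenylated product, with a fitted EC50, the dose giving half the full effect; inactive = no dose-dependent effect seen.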

Test: GAL7 RNA poly(A) addition blockers – cell lysate, S. cerevisiae extracts, radioactive, gel readout, orthogonal assay for polyadenylation inhibitor project, dose response (AID 2704)
Settings: S. cerevisiae extract

EC50, active:
Cc1ccc2nc(/C(C#N)=C/c3ccc([N+](=O)[O-])o3)[nH]c2c1 700 µM, N#C/C(=C/c1ccc([N+](=O)[O-])o1)c1nc2ccccc2[nH]1 1100 µM, COc1cc(/C=C2/CC/C(=C/c3ccc(O)c(OC)c3)C2=O)ccc1O 400 µM, N#CC1(C#N)C2=C(CCCC2)NC(c2ccccc2)C1(C#N)C#N (stereo unspecified) 280 µM, Cc1ccc(-c2nn3c(C)nnc3s2)cc1NC(=O)CSc1ccc(Cl)cc1 900 µM, CCOc1cc(/C=C2\N=C(SC(C)C(N)=O)N(c3ccc(OC(F)F)cc3)C2=O)ccc1O (stereo unspecified) 410 µM
